# PubChem BioAssay
# Values without a mark were called inactive. For some of these results: Measured potencies and affinities stand elsewhere. The list shows a part of the results. Active and inactive are the calls of the source.
# Assays:
# [1] = target: Inward rectifier potassium channel 2 (Mus musculus) (UniProt P35561); test: inhibition of Kir2.1 inward rectifier potassium flux – cell-based, FluxOR thallium flux, duplicate, confirmation (AID 2032;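 active = Primary-screen hit whose thallium flux fell at least 3 control SD below untreated wells in both duplicates, with normal baseline fluorescence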); conditions: Kir2.1-expressing cells, FluxOR thallium flux fluorescence, at 10 µM; stronger effect = lower value
# Inward rectifier potassium channel 2 (Mus musculus), sequence (P35561 whole entry, looked up): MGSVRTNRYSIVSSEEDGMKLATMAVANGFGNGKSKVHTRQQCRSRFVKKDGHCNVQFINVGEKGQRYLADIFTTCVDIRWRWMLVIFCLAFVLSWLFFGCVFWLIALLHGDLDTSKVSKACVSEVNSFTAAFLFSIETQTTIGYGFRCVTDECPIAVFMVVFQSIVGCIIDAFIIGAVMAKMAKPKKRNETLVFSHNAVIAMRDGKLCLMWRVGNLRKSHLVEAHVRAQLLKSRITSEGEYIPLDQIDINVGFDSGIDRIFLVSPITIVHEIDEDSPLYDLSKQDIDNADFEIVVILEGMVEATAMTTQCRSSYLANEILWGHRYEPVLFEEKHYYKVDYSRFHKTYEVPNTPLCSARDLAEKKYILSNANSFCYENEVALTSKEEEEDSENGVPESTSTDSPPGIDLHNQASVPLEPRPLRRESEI
# [2] = parental HEK293 cell activity, no Kir2.1 – FluxOR thallium flux, duplicate, single concentration, counter-screen for Kir2.1 inhibitor project, confirmation (AID 2105;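 active = dye signal at least 3 control SD above or below untreated wells in both duplicates, raw fluorescence within 3, either direction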); conditions: parental HEK293 cells, FluxOR thallium flux fluorescence, at 10 µM; 0% = unstimulated blank wells
# [3] = target: Voltage-gated inwardly rectifying potassium channel KCNH2 (Homo sapiens) (UniProt Q12809); test: hERG block by Kir2.1 inhibitor candidates – cell-based, thallium flux, counter-screen for Kir2.1 inhibitor project (AID 2236); conditions: hERG-expressing cells, at 10 µM; stronger effect = higher value;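 also: host cells are CHO cells stably expressing hERG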
# Voltage-gated inwardly rectifying potassium channel KCNH2 (Homo sapiens), sequence (Q12809 whole entry, looked up): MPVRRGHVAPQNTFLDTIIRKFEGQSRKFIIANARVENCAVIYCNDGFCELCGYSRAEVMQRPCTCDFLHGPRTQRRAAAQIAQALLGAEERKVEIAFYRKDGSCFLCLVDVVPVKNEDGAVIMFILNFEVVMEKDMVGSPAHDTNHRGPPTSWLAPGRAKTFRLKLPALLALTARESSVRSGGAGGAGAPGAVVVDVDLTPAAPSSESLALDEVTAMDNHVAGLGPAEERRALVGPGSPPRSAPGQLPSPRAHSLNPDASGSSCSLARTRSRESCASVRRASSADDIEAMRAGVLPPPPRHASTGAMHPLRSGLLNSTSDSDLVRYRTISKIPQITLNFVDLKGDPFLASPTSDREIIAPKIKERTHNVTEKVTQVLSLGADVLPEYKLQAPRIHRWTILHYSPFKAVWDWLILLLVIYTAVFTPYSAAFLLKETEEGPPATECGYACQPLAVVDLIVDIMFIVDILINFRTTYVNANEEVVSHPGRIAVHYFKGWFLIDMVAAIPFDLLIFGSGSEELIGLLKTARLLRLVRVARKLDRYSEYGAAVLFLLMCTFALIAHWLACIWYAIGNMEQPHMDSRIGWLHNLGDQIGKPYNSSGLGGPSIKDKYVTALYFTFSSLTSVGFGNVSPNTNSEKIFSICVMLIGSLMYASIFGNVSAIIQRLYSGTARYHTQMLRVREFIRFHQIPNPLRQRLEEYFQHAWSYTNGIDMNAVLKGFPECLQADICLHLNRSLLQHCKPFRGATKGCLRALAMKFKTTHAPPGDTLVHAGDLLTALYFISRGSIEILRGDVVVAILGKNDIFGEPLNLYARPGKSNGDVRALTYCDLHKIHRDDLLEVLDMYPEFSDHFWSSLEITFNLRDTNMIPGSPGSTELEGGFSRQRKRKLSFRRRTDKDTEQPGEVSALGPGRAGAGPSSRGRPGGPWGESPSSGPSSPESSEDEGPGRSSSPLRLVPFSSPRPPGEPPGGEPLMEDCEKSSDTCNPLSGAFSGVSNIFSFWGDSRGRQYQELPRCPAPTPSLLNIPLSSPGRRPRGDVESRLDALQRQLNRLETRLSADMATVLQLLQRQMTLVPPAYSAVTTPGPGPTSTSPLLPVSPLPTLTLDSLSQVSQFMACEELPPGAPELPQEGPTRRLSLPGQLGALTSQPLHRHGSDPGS
# [4] = target: Potassium channel subfamily K member 9 (Homo sapiens) (UniProt Q9NPC2); test: human KCNK9 potassium channel blockers – cell-based, selectivity assay for Kir2.1 inhibitor project (AID 2329); conditions: KCNK9-expressing cells, ion flux inhibition, at 10 µM; stronger effect = higher value
# [5] = target: Inward rectifier potassium channel 2 (Mus musculus) (UniProt P35561); test: Kir2.1 potassium current inhibition – cell-based, secondary, automated electrophysiology, Kir2.1 inhibitor project (AID 463252); conditions: Kir2.1 cells, automated patch-clamp current inhibition, at 25 µM; stronger effect = higher value
# [6] = nonspecific voltage dye response without TRPC6 – cell-based, parental HEK293, counter-screen for TRPC6 modulator project, confirmation (AID 488924;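 active = membrane potential signal moves up or down beyond 5 SD from buffer-only wells, on both duplicate plates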); conditions: parental HEK293, membrane potential dye fluorescence; at 10 µM
# [7] = membrane potential response modulators in host HEK293 cells – cell-based, second counter-screen, parental HEK293, membrane potential dye, counter-screen for TRPC6 modulator project, confirmation (AID 488926;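 active = membrane potential signal drops by more than 5 SD from the mean control signal, in both duplicate plates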); conditions: parental HEK293, membrane potential dye fluorescence; at 10 µM; after compound, maximal acetylcholine stimulation
# [8] = system: Transient receptor potential cation channel subfamily C member 4 (mouse); test: off-target membrane potential effects via mouse TRPC4 – cell-based, HEK293 TRPC4/mu-opioid, membrane potential dye, selectivity assay for TRPC6 modulator project, confirmation (AID 488927;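 active = membrane potential signal moved up or down beyond 5 SD of buffer control wells, in both duplicate plates, actives on both sides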;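 also: plate controls were assay buffer wells for no effect and DAMGO maximal-effect wells for full effect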); conditions: membrane potential fluorescence, at 10 µM
# [9] = system: TRPC4 (transient receptor potential cation channel C4), mouse; test: DAMGO-evoked mouse TRPC4 response blockade – cell-based, second screen, HEK293 TRPC4/mu-opioid, membrane potential dye, selectivity assay for TRPC6 modulator project, confirmation (AID 488928;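 active = drop in membrane potential signal beyond 5 SD of the control wells in both duplicate plates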;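 also: TRPC4 counter screen for TRPC6 hits run under conditions tuned for TRPC6 not TRPC4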); conditions: membrane potential dye fluorescence, at 10 µM, stimulated with maximal-effect DAMGO; stronger effect = higher value
# [10] = target: Short transient receptor potential channel 6 (Mus musculus) (UniProt Q61143); test: blockers of TRPC6 cation channel activity – HEK293 cells, membrane potential dye, duplicate, confirmation (AID 488960;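 active = fluorescence ratio falls more than 5 SD below the full-stimulation control mean, in both duplicate runs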;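 as to inhibition: integrated fluorescence ratio of peak minus minimum over baseline after agonist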); conditions: ACh-evoked depolarization, at 10 µM; stronger effect = higher value
# Short transient receptor potential channel 6 (Mus musculus), sequence (Q61143 whole entry, looked up): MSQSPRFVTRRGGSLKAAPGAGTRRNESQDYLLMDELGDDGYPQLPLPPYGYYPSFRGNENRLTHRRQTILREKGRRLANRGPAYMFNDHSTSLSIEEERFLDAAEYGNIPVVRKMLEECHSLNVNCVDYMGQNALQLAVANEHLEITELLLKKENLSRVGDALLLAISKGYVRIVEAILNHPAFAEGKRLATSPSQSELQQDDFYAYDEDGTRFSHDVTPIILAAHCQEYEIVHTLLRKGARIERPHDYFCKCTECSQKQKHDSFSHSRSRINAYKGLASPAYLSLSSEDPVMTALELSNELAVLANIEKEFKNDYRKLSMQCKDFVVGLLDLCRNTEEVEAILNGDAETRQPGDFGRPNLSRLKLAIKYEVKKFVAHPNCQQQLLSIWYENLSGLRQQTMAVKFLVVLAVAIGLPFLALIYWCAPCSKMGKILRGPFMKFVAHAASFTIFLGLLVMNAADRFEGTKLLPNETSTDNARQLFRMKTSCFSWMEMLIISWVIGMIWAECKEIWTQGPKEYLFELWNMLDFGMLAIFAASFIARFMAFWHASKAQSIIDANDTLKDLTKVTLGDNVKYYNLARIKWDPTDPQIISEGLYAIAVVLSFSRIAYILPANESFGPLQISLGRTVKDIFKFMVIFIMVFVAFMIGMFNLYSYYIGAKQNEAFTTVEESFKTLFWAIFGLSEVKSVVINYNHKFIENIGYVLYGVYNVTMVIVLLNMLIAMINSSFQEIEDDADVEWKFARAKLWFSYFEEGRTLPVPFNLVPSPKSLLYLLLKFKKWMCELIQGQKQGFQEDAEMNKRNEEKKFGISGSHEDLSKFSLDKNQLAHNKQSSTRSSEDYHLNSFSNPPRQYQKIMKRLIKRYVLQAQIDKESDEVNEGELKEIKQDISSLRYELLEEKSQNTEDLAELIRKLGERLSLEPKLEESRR
# [11] = target: Short transient receptor potential channel 6 (Mus musculus) (UniProt Q61143); test: mouse TRPC6 channel activators, confirmation, HEK293 cells, membrane potential dye, duplicate (AID 488961;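 active = ratio signal rise beyond 5 SD above unstimulated control wells' mean, seen in both duplicate runs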;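 as to activation: plate controls were buffer EC0 wells for no effect and acetylcholine ECmax response for full effect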); conditions: HEK293-TRPC6 membrane potential dye fluorescence, FDSS, at 10 µM; stronger effect = higher value
# [12] = parental CHO-K1 cell activation, no KCNQ2 – FluxOR thallium flux, duplicate, counter-screen for KCNQ2 potentiator project, confirmation (AID 2282;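 active = signal rise of at least 3 SD above the untreated control mean, in both duplicate wells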;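 also: counter screen of KCNQ2 potentiator hits so any rise reflects channel-independent effects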); conditions: parental CHO-K1 cells, FluxOR thallium flux fluorescence; at 10 µM; stronger effect = higher value; zero = vehicle mean+3SD, 100% = vehicle-minus-blank window
# [13] = target: Potassium voltage-gated channel subfamily KQT member 1 (Homo sapiens) (UniProt P51787); test: KCNQ1 activation in stable CHO cells – cell-based, FluxOR thallium flux, selectivity assay for KCNQ2 potentiator project, confirmation (AID 2283;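 active = fluorescence ratio rise of at least 3 SD of vehicle wells above their mean, in both replicate wells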;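 also: 0% = vehicle mean plus 3 SD and 100% = vehicle minus unstimulated blank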); conditions: FluxOR thallium flux fluorescence, at 10 µM, stronger effect = higher value, beyond 3SD, as % of vehicle-control signal
# Potassium voltage-gated channel subfamily KQT member 1 (Homo sapiens), sequence (P51787 whole entry, looked up): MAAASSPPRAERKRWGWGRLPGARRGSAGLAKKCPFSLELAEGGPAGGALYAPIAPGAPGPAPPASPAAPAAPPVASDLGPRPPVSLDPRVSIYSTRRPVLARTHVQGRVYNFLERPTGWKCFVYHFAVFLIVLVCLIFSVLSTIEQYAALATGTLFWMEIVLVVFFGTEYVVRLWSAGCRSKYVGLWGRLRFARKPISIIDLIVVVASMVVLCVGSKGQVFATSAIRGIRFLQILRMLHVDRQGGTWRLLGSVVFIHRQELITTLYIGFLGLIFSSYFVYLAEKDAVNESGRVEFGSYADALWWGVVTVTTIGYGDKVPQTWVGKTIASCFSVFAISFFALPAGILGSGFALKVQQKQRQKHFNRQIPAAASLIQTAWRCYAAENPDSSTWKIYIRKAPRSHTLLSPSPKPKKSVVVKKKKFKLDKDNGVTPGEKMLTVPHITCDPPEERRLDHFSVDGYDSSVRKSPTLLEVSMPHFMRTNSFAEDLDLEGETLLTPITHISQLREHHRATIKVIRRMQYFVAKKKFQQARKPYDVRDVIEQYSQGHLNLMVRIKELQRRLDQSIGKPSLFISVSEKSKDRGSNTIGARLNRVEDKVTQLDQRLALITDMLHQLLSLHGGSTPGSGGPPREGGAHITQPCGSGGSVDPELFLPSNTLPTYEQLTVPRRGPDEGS
# [14] = target: Potassium voltage-gated channel subfamily KQT member 2 (Rattus norvegicus) (UniProt O88943); test: KCNQ2 potassium channel activity enhancers – cell-based, CHO, FluxOR thallium flux, duplicate, confirmation (AID 2287;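 active = fluorescence ratio rising 3 SD or more over the vehicle control mean in both replicates, plus primary screen hit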;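 also: peak minus minimum thallium fluorescence divided by baseline after K/Tl stimulus; 0% = vehicle mean plus 3 SD and 100% = vehicle minus unstimulated blank difference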); conditions: CHO-KCNQ2 cells, FluxOR thallium flux fluorescence; at 10 µM; stronger effect = higher value
# [15] = target: Inward rectifier potassium channel 2 (Mus musculus) (UniProt P35561); test: PubChem AID 2345; conditions: HEK293 Kir2.1, FluxOR thallium flux fluorescence; at 10 µM; stronger effect = higher value;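 also: 0% = vehicle mean plus 3 SD and 100% = vehicle minus no-stimulus blank window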
# [16] = system: TRPC4 beta (transient receptor potential cation channel C4), mouse; test: TRPC4 cation channel opening, retest – cell-based, Fluo4 calcium, HEK293 TRPC4beta/mu-opioid, duplicates, 10 µM, confirmation (AID 2426;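 active = fluorescence ratio normalized to control raised more than 50% in primary screen plus both repeat runs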); conditions: Fluo4 calcium fluorescence, at 10 µM; stronger effect = higher value
# [17] = system: transient receptor potential cation channel C4 beta (TRPC4), mouse; test: TRPC4 cation channel opening, second retest – cell-based, second round, Fluo4, HEK293 TRPC4beta/mu-opioid, 1 µM, confirmation (AID 2461;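 active = primary screen active and over 50% activation in each of two duplicate runs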); conditions: Fluo4 calcium fluorescence, at 1 µM; stronger effect = higher value
# [18] = system: TRPC4 (transient receptor potential cation channel C4 beta), mouse; test: potentiation of DAMGO EC20 TRPC4 response – cell-based, second round, Fluo-4, HEK293 TRPC4beta/mu-opioid, 1 µM, confirmation (AID 2554;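 active = primary screen hit whose fluorescence ratio, in both repeats, exceeds the weak agonist control mean by 3 SD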); conditions: DAMGO EC20, Fluo-4 calcium flux, at 1 µM; stronger effect = higher value
# [19] = system: TRPC4 beta (transient receptor potential cation channel C4), mouse; test: potentiation of DAMGO EC20 TRPC4 response – cell-based, Fluo-4, HEK293 TRPC4beta/mu-opioid, confirmation (AID 2555;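 active = primary screen hit whose calcium fluorescence ratio, in both repeats, exceeds the weak agonist control mean by 3 SD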); conditions: DAMGO EC20, Fluo-4 calcium flux, at 10 µM; stronger effect = higher value
# [20] = target: Short transient receptor potential channel 4 (Mus musculus) (UniProt Q9QUQ5); test: blockers of DAMGO-evoked TRPC4 calcium flux – cell-based, Fluo4, HEK293 TRPC4beta/mu-opioid, confirmation (AID 2636;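 active = calcium signal cut by more than 3 SD below the full-agonist control yet still positive, in both repeats and the earlier primary screen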); conditions: at 10 µM; stronger effect = higher value
# Short transient receptor potential channel 4 (Mus musculus), sequence (Q9QUQ5 whole entry, looked up): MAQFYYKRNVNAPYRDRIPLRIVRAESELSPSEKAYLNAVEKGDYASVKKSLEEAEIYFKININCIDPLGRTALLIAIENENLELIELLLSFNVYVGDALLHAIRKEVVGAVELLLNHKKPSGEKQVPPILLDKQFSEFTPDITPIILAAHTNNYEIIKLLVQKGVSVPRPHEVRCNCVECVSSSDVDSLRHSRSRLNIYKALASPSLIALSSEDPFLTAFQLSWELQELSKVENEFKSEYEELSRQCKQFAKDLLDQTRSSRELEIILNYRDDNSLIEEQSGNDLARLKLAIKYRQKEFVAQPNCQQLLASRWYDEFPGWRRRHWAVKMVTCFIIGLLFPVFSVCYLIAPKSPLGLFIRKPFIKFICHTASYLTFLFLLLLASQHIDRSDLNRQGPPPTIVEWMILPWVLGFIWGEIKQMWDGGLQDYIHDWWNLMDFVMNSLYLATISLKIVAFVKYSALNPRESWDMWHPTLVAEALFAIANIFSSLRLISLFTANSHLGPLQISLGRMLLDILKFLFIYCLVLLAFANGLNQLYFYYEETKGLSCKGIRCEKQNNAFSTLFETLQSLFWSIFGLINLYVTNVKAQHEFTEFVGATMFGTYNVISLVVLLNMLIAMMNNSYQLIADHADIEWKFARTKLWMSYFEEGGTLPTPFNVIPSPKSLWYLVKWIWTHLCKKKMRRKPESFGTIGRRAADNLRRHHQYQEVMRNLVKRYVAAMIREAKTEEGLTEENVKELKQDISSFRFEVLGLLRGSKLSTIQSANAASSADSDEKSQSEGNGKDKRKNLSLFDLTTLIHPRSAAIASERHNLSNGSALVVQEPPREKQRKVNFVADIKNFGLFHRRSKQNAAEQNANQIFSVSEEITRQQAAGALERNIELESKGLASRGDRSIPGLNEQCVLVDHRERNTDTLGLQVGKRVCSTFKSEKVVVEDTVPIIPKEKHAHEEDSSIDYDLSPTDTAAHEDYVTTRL
# [21] = target: Short transient receptor potential channel 4 (Mus musculus) (UniProt Q9QUQ5); test: blockers of DAMGO-evoked TRPC4 calcium flux – cell-based, second round, Fluo4, HEK293 TRPC4beta/mu-opioid, 1 µM, confirmation (AID 2637;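 active = calcium signal ratio cut to more than 3 SD under the fully stimulated control mean yet still positive, in both repeats and the primary screen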); conditions: at 1 µM; stronger effect = higher value
# [22] = target: Short transient receptor potential channel 4 (Mus musculus) (UniProt Q9QUQ5); test: calcium entry via TRPC4 opening agents – cell-based, HEK293 TRPC4/mu-opioid, Fluo-4 calcium, dose response (AID 434937;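 active = primary screen activator hit with a dose response curve and TRPC4 channel activation at any tested dose; inactive = no activation, no dose response, or not a primary hit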)
# [23] = target: Short transient receptor potential channel 4 (Mus musculus) (UniProt Q9QUQ5); test: potentiation of DAMGO-evoked TRPC4 calcium signal – cell-based, HEK293 TRPC4/mu-opioid, Fluo-4 calcium, EC20 DAMGO, dose response (AID 434941;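 active = earlier screen potentiator hit that boosts the TRPC4 ion channel at some dose, with a dose response; inactive = no potentiation, no dose response, or not a prior hit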;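 also: calcium entry triggered by an EC20 dose of DAMGO at the co-expressed mu-opioid receptor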)
# [24] = target: Short transient receptor potential channel 4 (Mus musculus) (UniProt Q9QUQ5); test: block of DAMGO-driven TRPC4 calcium entry – cell-based, HEK293 TRPC4/mu-opioid, Fluo-4 calcium, dose response (AID 434942;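 active = primary screen inhibitor hit that blocks the TRPC4 channel at some tested dose, yielding a dose curve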)
# [25] = target: Short transient receptor potential channel 6 (Mus musculus) (UniProt Q61143); test: TRPC6 blockade by TRPC4 inhibitor hits – cell-based, HEK293, membrane potential dye, duplicate, selectivity assay for TRPC4 inhibitor project, confirmation (AID 434948;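 active = active in primary screen and both duplicates, each dropping signal beyond three positive-control SD with fluorescence still positive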); conditions: HEK293 TRPC6, membrane potential dye fluorescence, at 10 µM, stimulated with maximal-effect acetylcholine; stronger effect = higher value
# [26] = target: Short transient receptor potential channel 6 (Mus musculus) (UniProt Q61143); test: TRPC6 opening by TRPC4 activator hits – cell-based, HEK293, membrane potential dye, duplicate, selectivity assay for TRPC4 activator project, confirmation (AID 434950;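 active = membrane potential signal rise above negative control mean plus 3 SD in both duplicates, also active in the earlier TRPC4 screen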); conditions: HEK293 TRPC6, membrane potential fluorescence, at 10 µM; activation: stronger effect = higher value; outcome: activation
# [27] = target: Short transient receptor potential channel 6 (Mus musculus) (UniProt Q61143); test: positive modulators of mouse TRPC6 channel – HEK293 cells, membrane potential dye, duplicate, selectivity assay for TRPC4 potentiator project, confirmation (AID 434952;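 active = compound raising the membrane signal above positive-control mean plus 3 SD in both repeats, and a primary screen hit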); conditions: HEK293 TRPC6, membrane potential dye fluorescence, at 10 µM, maximal acetylcholine added after compound; stronger effect = higher value
# [28] = target: Short transient receptor potential channel 4 (Mus musculus) (UniProt Q9QUQ5); test: calcium flux activators in TRPC4/5HT1a cells, counter-screen for TRPC4 activator project, cell-based, second counter screen, HEK293 TRPC4/5HT1a, Fluo-4 (AID 434977;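 active = calcium signal rise above buffer-control mean plus 5 SD in both duplicates, and also a hit in the primary screen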); conditions: Fluo-4 calcium flux, at 10 µM; stronger effect = higher value
# [29] = serotonin-gated TRPC4 signal block – cell-based, second counter screen, HEK293 TRPC4/5HT1a, Fluo-4, counter-screen for TRPC4 inhibitor project, confirmation (AID 434978;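 active = primary screen active whose calcium signal fell more than 3 SD beyond the full-serotonin control mean in both duplicate plates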;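 also: serotonin given first at submaximal then at maximal dose after compound preincubation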); conditions: Fluo-4 calcium flux, at 10 µM, serotonin added to trigger calcium flux; stronger effect = higher value
# [30] = system: TRPC4 (mouse), co-expressed with 5HT1a in HEK293; test: enhancement of serotonin-evoked TRPC4 response – cell-based, second counter screen, HEK293 TRPC4/5HT1a, Fluo-4, counter-screen for TRPC4 potentiator project, confirmation (AID 434979;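 active = signal rise over 3 SD above mean of control wells given weak agonist, in both repeats and first screen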); conditions: Fluo-4 calcium flux, at 10 µM, serotonin added at its EC20 dose; stronger effect = higher value
# [31] = nonspecific calcium rise without TRPC4 – cell-based, HEK293 mu-opioid receptor line, counter-screen for TRPC4 activator project, confirmation (AID 449723;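 active = hit in primary screen, with calcium signal over 5 SD above buffer well mean in both duplicates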;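 also: counter screen cells carry the mu-opioid receptor alone and lack TRPC4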); conditions: HEK293 mu-opioid cells, Fluo-4 calcium fluorescence, at 10 µM; stronger effect = higher value
# [32] = nonspecific potentiation of DAMGO calcium response – cell-based, HEK293 mu-opioid receptor line, counter-screen for TRPC4 allosteric potentiator project, confirmation (AID 449724;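 active = calcium signal rise more than 3 SD above the low-dose agonist control mean, in both duplicate plates and the primary screen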); conditions: HEK293 mu-opioid receptor cells, Fluo-4 calcium flux, at 10 µM, compound added before EC20 DAMGO stimulus; stronger effect = higher value
# [33] = target: Potassium voltage-gated channel subfamily KQT member 2 (Rattus norvegicus) (UniProt O88943); test: W236L mutant KCNQ2 current enhancers – cell-based, rat KCNQ2 W236L, CHO, automated patch clamp, mechanism study for KCNQ2 potentiator project (AID 2558;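 active = current increase at least 3 SD of the untreated controls above them in both duplicate recordings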); conditions: at 25 µM
compound,measurement,setting,value
O=C(Cc1c[nH]c2ccccc12)OCCOC(=O)Cc1c[nH]c2ccccc12,"Tl flux remaining, % of negative control (stronger effect = lower value)",[1],48.5% (active)
same,outcome,[2],inactive
CC(C)(C)c1cc2cccnc2n1Cc1cccc(F)c1,"Tl flux remaining, % of negative control (stronger effect = lower value)",[1],72% (active)
same,outcome,[2],inactive
O=C(NCCc1c[nH]c2ccccc12)C1CCN(Cc2ccc(Br)cc2)CC1,"Tl flux remaining, % of negative control (stronger effect = lower value)",[1],62% (active)
same,outcome,[2],inactive
same,inhibition,[3],61% (active)
same,outcome,[4],inactive
same,outcome,[5],inactive
same,outcome,[6],inactive
same,outcome,[7],inactive
same,"percent change from control (negative = decrease, positive = increase)",[8],11% (active)
same,inhibition,[9],58% (active)
same,outcome,[10],inactive
same,outcome,[11],inactive
CCCc1cc(=O)[nH]c(SCC(=O)c2cc(C)n(CCC)c2C)n1,"Tl flux remaining, % of negative control (stronger effect = lower value)",[1],60% (active)
same,outcome,[2],inactive
same,outcome,[3],inactive
same,outcome,[4],inactive
same,inhibition,[5],30.9% (active)
COc1ccc(-c2n[nH]c(C)c2-c2ccccc2OC)c(O)c1,outcome,[1],inactive
same,outcome,[2],inactive
same,activity increase over 3SD of controls,[12],28.7% (active)
same,activation over 3SD threshold,[13],56.3% (active)
same,"potentiation, less the hit threshold",[14],-12.6%
same,activity over 3SD threshold,[15],-44.6%
same,outcome,[16],inactive
same,outcome,[17],inactive
same,outcome,[18],inactive
same,outcome,[19],inactive
same,outcome,[20],inactive
same,outcome,[21],inactive
same,outcome,[22],inactive
same,outcome,[23],inactive
same,outcome,[24],inactive
same,outcome,[25],inactive
same,outcome,[26],inactive
same,outcome,[27],inactive
same,outcome,[28],inactive
same,outcome,[29],inactive
same,outcome,[30],inactive
same,outcome,[31],inactive
same,outcome,[32],inactive
Clc1cccc(Cl)c1OCCOCCNCc1ccccc1,"Tl flux remaining, % of negative control (stronger effect = lower value)",[1],33% (active)
same,outcome,[2],inactive
same,outcome,[3],inactive
same,outcome,[4],inactive
same,inhibition,[5],69.6% (active)
O=C(Nc1ccc(Oc2ccccc2)cc1)c1ccco1,outcome,[1],inactive
same,outcome,[2],inactive
same,activity increase over 3SD of controls,[12],-13.5%
same,activation over 3SD threshold,[13],26% (active)
same,"potentiation, less the hit threshold",[14],37.7% (active)
same,activity over 3SD threshold,[15],-25.3%
same,"current increase over 3SD of negative controls (%), stronger effect = higher value",[33],9.43% (active)
CC(NCc1ccccc1OC1CCCC1)c1ccccc1 (stereo not drawn),"Tl flux remaining, % of negative control (stronger effect = lower value)",[1],23.5% (active)
same,outcome,[2],inactive
same,outcome,[3],inactive
same,outcome,[4],inactive
same,inhibition,[5],23.4% (active)
same,membrane potential signal change,[6],416% (active)
same,outcome,[7],inactive
same,"percent change from control (negative = decrease, positive = increase)",[8],114% (active)
same,inhibition,[9],79.5% (active)
same,inhibition,[10],83% (active)
same,activation,[11],122% (active)
CC(NC(=O)Nc1ccccc1)c1ccccc1 (stereo not drawn),outcome,[1],inactive
same,outcome,[2],inactive
same,activity increase over 3SD of controls,[12],-4.7%
same,activation over 3SD threshold,[13],-0.5%
same,"potentiation, less the hit threshold",[14],22.8% (active)
same,activity over 3SD threshold,[15],-35.8%
same,outcome,[33],inactive
